Results on 40 compounds are retold here after PubChem BioAssay AID1508635 (National Center for Advancing Translational Sciences (NCATS), 2021).

Inconclusive results are not listed. Values without a mark were called inactive. The source made the active and inactive calls. The call rests on the fitted dose curve; in most records, active means well fitted inhibition curve with a large enough effect; inconclusive means small, poorly fitted or top-dose-only effect; inactive means no such curve, though single readings can be large or run the other way. Numbered stars: 1 amine (or outer) side, 2 acyl side, 3 side chain; on linkers, the order of the positions; unused ones are H or OH. Bridge positions count the residues as written; N and C are the ends. Square brackets hold non-standard residues; d marks the D form. Peptide text beside a SMILES is read from it. I, II: the chains in the order shown. * marks the point of attachment. ξ: configuration not given here. Actinocin(9to1) = Cc1c2oc3c(C)ccc(C(=O)[*:1])c3nc-2c(C(=O)[*:2])c(N)c1=O; ξNMeV = CNC(C(=O)O)C(C)C; Cbz = O=C(OCc1ccccc1)*; Nva = CCC[CH](N)C(=O)O; ξV = CC(C)C(N)C(=O)O; Sar = CNCC(=O)O

This experiment concerns zebrafish Abcb4 (ABCB1 homolog). The experiment can be described thus: qHTS for characterization and localization of zebrafish homologs of the human ABCB1 multidrug transporter: ABCB4 transfected cells. The settings on record: CellTiter-Glo viability luminescence, 72 h; series mostly up to 46.1 µM; activity change, negative = inhibition: at the top concentration. The text has this:
The zebrafish has emerged as a potential model to study the blood-brain barrier (BBB) given its similarities with mammalian systems. However, little information has been available with regard to homologous ATP-binding cassette transporters expressed at the zebrafish BBB. Two transporters that are highly expressed at the human BBB are P-glycoprotein (P-gp, encoded by the ABCB1 gene) and ABCG2 (encoded by the ABCG2 gene). In this study, we focus on characterization of P-gp homologs in the zebrafish, which has two genes that are homologous to human ABCB1 - abcb4 and abcb5. We generated stably-transfected cell lines to determine their substrate specificities. […] Zebrafish abcb4 also colocalized with claudin 5 expression in brain endothelial cells.
A high-throughput screen was performed as previously described on empty vector transfected cells, P-gp-overexpressing MDR-19 cells and cells transfected with full-length zebrafish abcb4 (ZF Abcb4) or abcb5 (ZF Abcb5). Briefly, cells were plated into 1536-well plates at a density of 500 cells/well in 5 uL media. P-gp substrate compounds (approximately 90) selected from our previous study were then added at varying concentrations using a 1536-head pin tool (Kalypsis, San Diego, CA) and plates were incubated at 37C in 5% CO2 for 72 h. CellTiter-Glo reagent (Promega) was dispensed into the wells, incubated for 5 min and luminescence was read on a ViewLux instrument (Perkin-Elmer).
Cytotoxic compounds were defined as those that yielded a curve class of -1.1, -1.2, -2.1, -2.2, -2.3, or -2.4, a maximum response of >50% and an AC50 of < 10 uM. All compounds from screening analysis were tested in Vector (empty vector control), MDR-19 (P-gp overexpressing), zebrafish abcb4 (ZF Abcb4) and abcb5 (ZF Abcb5) expression cell lines.
1. Tobie D Lee, Olivia W Lee, Kyle R Brimacombe, Lu Chen, Rajarshi Guha, Sabrina Lusvarghi, Bethilehem G Tebase, Carleen Klumpp-Thomas, Robert W Robey, Suresh V Ambudkar, Min Shen, Michael M Gottesman, Matthew D Hall. A High-Throughput Screen of a Library of Therapeutics Identifies Cytotoxic Substrates of P-glycoprotein. Mol Pharmacol. 2019, Nov;96(5):629-640.
For orientation: In qHTS, concentration-response curves come from the screen itself.
For `CN(C)C1CCN(C(=O)c2ccc(NC(=O)Nc3nc(N4CCOCC4)nc(N4CCOCC4)n3)cc2)CC1`, the “activity change, negative = inhibition” value was -13.5%.

Turning to `O=C(NC1CC1)c1cccc(-c2ccc3c(NC(=O)C4CC4)n[nH]c3c2)c1`, the “activity change, negative = inhibition” value is -11.5%.

Consider `CC(NCc1ccc2c(c1)nc(NC(=O)c1ccc(-c3cn[nH]c3)s1)n2CC(C)(C)O)C(C)(C)C` (stereo not given), for which the Potency was 6.62 µM (active).

`CC1(C)CC(NC(=O)C(=O)Nc2ccc(Br)cc2)CC(C)(C)N1`: the “activity change, negative = inhibition” value is -3.92%.

As for `COc1cc2c(NC3CCN(C(C)C)CC3)nc(N3CCCN(C)CC3)nc2cc1OCCCN1CCCC1`, the “activity change, negative = inhibition” value is -9.68%.

`Cc1c2oc3c(C)ccc(C(=O)N[C@@H]4C(=O)NC(C(C)C)C(=O)N5CCC[C@H]5C(=O)N(C)CC(=O)N(C)C(C(C)C)C(=O)O[C@@H]4C)c3nc-2c(C(=O)N[C@@H]2C(=O)NC(C(C)C)C(=O)N3CCC[C@H]3C(=O)N(C)CC(=O)N(C)C(C(C)C)C(=O)O[C@@H]2C)c(N)c1=O` (stereo not given in full) (I: T[ξV]P[Sar][ξNMeV] / II: T[ξV]P[Sar][ξNMeV]; ester I:1-I:C, II:1-II:C; linker I:N-II:N via Actinocin(9to1)): the Potency was 0.418 µM (active).

In the case of `C[C@@H]1O[C@@H](O[C@H]2[C@H](O)[C@@H](O)[C@H](O[C@H]3[C@H](O[C@H]4CC[C@@]5(C)C(=CC[C@@H]6C5CC[C@]5(C)[C@@H]7[C@H](C[C@@H]65)O[C@]5(CC[C@@](C)(CO[C@@H]6O[C@H](CO)[C@@H](O)[C@H](O)[C@H]6O)O5)[C@H]7C)C4)O[C@H](CO)[C@@H](O)[C@@H]3O)O[C@@H]2CO)[C@H](O)[C@H](O)[C@H]1O` (stereo not given in full), the “activity change, negative = inhibition” value was -18.3% [at 15.2 µM].

Turning to `CO[C@H]1/C=C/C=C/C=C/C[C@H](OC(=O)[C@@H](C)NC(=O)C2CCCCC2)[C@H](C)[C@@H](O)/C(C)=C/CCc2cc(O)cc(c2)NC(=O)C1`, the “activity change, negative = inhibition” value is -15.5% [at 15.2 µM].

For the compound `CC(C)C[C@H](NC(=O)[C@H](CCc1ccccc1)NC(=O)CN1CCOCC1)C(=O)N[C@@H](Cc1ccccc1)C(=O)N[C@@H](CC(C)C)C(=O)[C@@]1(C)CO1`, the Potency was 2.35 µM (active).

Regarding `CCc1cccc(CC)c1NC(=O)N1Cc2[nH]nc(NC(=O)c3ccc(N4CCN(C)CC4)cc3)c2C1`, the “activity change, negative = inhibition” value was 2.17%.

As to `Cc1cc(Nc2cc(N3CCN(C)CC3)nc(Sc3ccc(NC(=O)C4CC4)cc3)n2)n[nH]1`, the “activity change, negative = inhibition” value was 3.38%.

As for `Cc1ccc(C(=O)N(CCCN)C(c2nc3cc(Cl)ccc3c(=O)n2Cc2ccccc2)C(C)C)cc1` (stereo not given), the Potency was 20.9 µM (active).

For `C[C@@H]1O[C@@H](O[C@H]2[C@@H](OC(=O)[C@]34CCC(C)(C)CC3C3=CCC5[C@@]6(C)C[C@H](O)[C@H](O[C@@H]7O[C@H](CO)[C@@H](O)[C@H](O)[C@H]7O[C@@H]7OC[C@@H](O)[C@H](O)[C@H]7O)[C@@](C)(C(=O)O)C6CC[C@@]5(C)[C@]3(C)CC4)OC[C@H](O)[C@@H]2O)[C@H](O)[C@H](O)[C@H]1O[C@@H]1OC[C@@H](O)[C@H](O)[C@H]1O` (stereo not given in full), the activity change, negative = inhibition was -5.3% [at 8.96 µM].

`COC[C@H](NC(=O)c1cnc(C)s1)C(=O)N[C@@H](COC)C(=O)N[C@@H](Cc1ccccc1)C(=O)[C@@]1(C)CO1`: the Potency was 0.935 µM (active).

Turning to `C=CCn1c(=O)c2cnc(Nc3ccc(N4CCN(C)CC4)cc3)nc2n1-c1cccc(C(C)(C)O)n1`, the Potency is 4.18 µM (active).

For the compound `O=C(NC1CCNCC1)c1[nH]ncc1NC(=O)c1c(Cl)cccc1Cl`, the “activity change, negative = inhibition” value was 0%.

With `CC(=O)C1(O)Cc2c(O)c3c(c(O)c2C(OC2CC(N)C(O)C(C)O2)C1)C(=O)c1c(O)cccc1C3=O` (stereo not given), the Potency was 0.526 µM (active).

In the case of `CC1(C)CC[C@]2(C(=O)OC3OC(CO)C(O)C(O)C3O)CC[C@]3(C)C(=CCC4[C@@]5(C)CC[C@H](OC6OC(C(=O)O)C(O)C(O)C6O)C(CO)(CO)C5CC[C@]43C)[C@@H]2C1` (stereo not given in full), the “activity change, negative = inhibition” value is 4.01% [at 15.2 µM].

Consider `CN(C)C/C=C/C(=O)Nc1cccc(C(=O)Nc2ccc(Nc3nccc(-c4cccnc4)n3)cc2)c1`, for which the “activity change, negative = inhibition” value was -2.48%.

As to `C#CCN(Cc1cc2c(=O)n(C)c(CN3CCN(C)CC3)nc2cc1Cl)c1ccc(C(=O)NCc2cccnc2)cc1`, the “activity change, negative = inhibition” value is -12.2%.

With `COC(C(=O)N1Cc2[nH]nc(NC(=O)c3ccc(N4CCN(C)CC4)cc3)c2C1)c1ccccc1` (stereo not given), the “activity change, negative = inhibition” value is -3.58%.

For `COc1cc2c(NC3CCN(C(C)C)CC3)nc(N3CCCN(C)CC3)nc2cc1OCCOCCN(C)C`, the “activity change, negative = inhibition” value is -9.4%.

For the compound `CCCC(C=O)NC(=O)C(CC(C)C)NC(=O)C(CC(C)C)NC(=O)OCc1ccccc1` (stereo not drawn) (Cbz-Leu-Leu-[Nva]-aldehyde; configuration not given here), the Potency is 3.72 µM (active).

Consider `COCCn1c2c([n+](Cc3cnccn3)c1C)C(=O)c1ccccc1C2=O`, for which the “activity change, negative = inhibition” value was -7.01%.

For `C#Cc1cccc(Nc2ncnc3cc(OC)c(OCCCCCCC(=O)NO)cc23)c1`, the Potency was 13.2 µM (active).

Consider `Cc1ccc(C(=O)N(CCCN)[C@@H](c2oc3cc(Cl)ccc3c(=O)c2Cc2ccccc2)C(C)C)cc1`, for which the Potency is 20.9 µM (active).

Turning to `Cc1ccc(-c2ncn(-c3ccc(Nc4nccc(-c5cccc(N6CCOCC6)c5)n4)cc3)n2)cn1`, the Potency is 4.18 µM (active).

`CCC(C)C(=O)OC1CC(O)C23C4OCC5(C(O)CC2C1(C)C(O)O4)C3C(=O)C(O)C1(C)C(O)(c2ccoc2)CC2OC251` (stereo not given): the “activity change, negative = inhibition” value is 3.68% [at 15.2 µM].

In the case of `CN(C)c1ccc(C(=C2C=CC(=[N+](C)C)C=C2)c2ccc(N(C)C)cc2)cc1`, the Potency is 13.2 µM (active).

`N=C(N)c1ccc(OCCCCCOc2ccc(C(=N)N)cc2)cc1`: the “activity change, negative = inhibition” value was -22.7%.

For the compound `CCS(=O)(=O)c1cccc(-c2cc(C(=O)NC3CCN(C)CC3)c(C)c3[nH]c4ncc(C)cc4c23)c1`, the “activity change, negative = inhibition” value is 0.87%.

As for `CC[C@@]1([C@@H]2O[C@@H]([C@H]3O[C@@](O)(CO)[C@H](C)C[C@@H]3C)C[C@@H]2C)CC[C@H]([C@]2(C)CC[C@]3(C[C@H](O)[C@@H](C)[C@@H]([C@@H](C)[C@@H](OC)[C@H](C)C(=O)O)O3)O2)O1`, the Potency was 1.05 µM (active).

In the case of `CC[n+]1c(-c2ccccc2)c2cc(N)ccc2c2ccc(N)cc21`, the “activity change, negative = inhibition” value is -14%.

In the case of `CC(C)C[C@@H](C=O)NC(=O)[C@H](CC(C)C)NC(=O)[C@H](CC(C)C)NC(=O)OCc1ccccc1` (Cbz-Leu-Leu-Leu-aldehyde), the Potency was 2.96 µM (active).

For `CC(=O)O[C@@H]1C[C@H](O)[C@@]23CO[C@@H](O)C1(C)[C@@H]2C[C@@H](O)[C@]1(C)[C@@H]3C(=O)[C@H](OC(C)=O)[C@@]2(C)[C@H](c3ccoc3)C[C@H]3O[C@]321`, the Potency was 2.96 µM (active).

Turning to `CCc1c(O)cc(O)c(C(=O)c2ccc(OCCN3CCOCC3)c(OC)c2)c1CC(=O)N(CCOC)CCOC`, the “activity change, negative = inhibition” value was -0.0218%.

For `CC(C)C[C@H](NC(=O)[C@@H](NC(=O)c1cccc(-c2ccccc2)n1)[C@@H](C)O)B(O)O`, the Potency was 0.662 µM (active).

On to `CCN1CCN(Cc2ccc(NC(=O)Nc3ccc(Oc4cc(NC)ncn4)cc3)cc2C(F)(F)F)CC1`, for which the “activity change, negative = inhibition” value was 3.35%.

As to `Cc1cc(N)c2ccccc2[n+]1CCCCCCCCCC[n+]1c(C)cc(N)c2ccccc21`, the “activity change, negative = inhibition” value was 3.65%.

Turning to `COc1cc(N2CCC(O)CC2)ccc1Nc1nc(Nc2ccccc2S(=O)(=O)C(C)C)c2[nH]cnc2n1`, the “activity change, negative = inhibition” value was -13.2%.
